Screening data from PubChem.
NLRP3 yeast inh = blocks the NALP3 inflammasome reconstituted in yeast. Yeast reconstituted NLRP3/ASC/caspase-1, beta-gal luminescence, 24 h. inhibition, % at 10 µM. actives 0.39% (n = 330,000);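 active means inhibition of 50% or more; inactive means inhibition below 50%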;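 further: plate controls were induced DMSO wells for no effect and uninduced yeast grown without galactose for full effect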
PfHsp90 yeast 2 = inhibits growth of yeast expressing Plasmodium falciparum Hsp90; S. cerevisiae expressing PfHsp90, BacTiter-Glo ATP, 48 h; yeast lacking PDR1 and PDR3 efflux regulators; inhibition, % at 9.4 µM; actives 0.32% (n = 310,000); AID 504621;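 active means every replicate shows inhibition above about 80%, whatever the replicate mean, limit read from the data; inconclusive means mean inhibition reaches the set limit but some replicate falls short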;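 further: 0% = DMSO neutral controls and 100% = 20 µM radicicol positive controls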
TIM10 inh = growth inhibitors of TIM10 yeast strain | AID 463195 | S. cerevisiae TIM10 strain growth, BacTiter-Glo luminescence, 24 h | actives 1.4% (n = 330,000) | inhibition, % at 10 µM;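 active means inhibition of 40% or more at the single tested concentration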;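 further: wild-type TIM10 isogenic control strain grown at permissive 25 °C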
tim23-1 inh = tim23-1 yeast growth inhibition; AID 463212; S. cerevisiae tim23-1 growth, BacTiter-Glo luminescence, 24 h; actives 1.3% (n = 330,000); inhibition, % at 20 µM;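 active means growth inhibition of the mutant yeast at or above 50%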;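 further: temperature-sensitive mutant grown at 25 °C; plate controls were DMSO-treated mutant yeast for no effect and medium wells lacking yeast for full effect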
tim10-1 inh = tim10-1 yeast growth inhibition; S. cerevisiae tim10-1 ts strain growth, BacTiter-Glo, 24 h; inhibition, % at 20 µM; actives 2.2% (n = 330,000); AID 463190;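 active means inhibition of at least 40%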;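 further: mutant grown at 25 °C; 0% = DMSO wells with yeast and 100% = wells holding no yeast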
SKKanGAS inh = inhibitors of SKKanGAS S. pyogenes growth in kanamycin (SK-promoter or general growth effect); BacTiter-Glo, 6 h; AID 1662; actives 1.3% (n = 300,000); inhibition, % at 7.5 µM;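 active means mean replicate score, as percent of positive control median, at least 50; inconclusive means mean below 50 but one replicate at or above 50; inactive means mean and every replicate below 50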;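 further: strain carries kanamycin resistance gene driven by streptokinase promoter and grows in 40 µg/ml kanamycin; loss of luminescence reflects streptokinase promoter inhibition or plain growth inhibition; 0% = median of DMSO wells and 100% = positive control at its reference dose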
tim10-1 confirm = tim10-1 yeast growth inhibition, confirmed; shares compounds with tim10-1 inh; S. cerevisiae tim10-1 ts strain growth, BacTiter-Glo, 24 h; inhibition, % at 20 µM; actives 56% (n = 7,400); AID 463213;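 active means inhibition of yeast growth at or above a set limit in either of two repeat tests at 20 µM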;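 further: tim10-1 mutant grown at permissive 25 °C to find synthetic lethal compounds; 0% = DMSO yeast wells and 100% = medium wells without yeast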
Active calls of the source: *; u = inconclusive; x = no result shown. A selection: hits, their analogues and other compounds. The true share with any hit is near 4.5%.

SMILES	NLRP3 yeast inh	PfHsp90 yeast 2	TIM10 inh	tim23-1 inh	tim10-1 inh	SKKanGAS inh	tim10-1 confirm
CCCc1[nH]c2ccc(C#N)cc2c1CCC	40.9	8.0	4.1	13.8	52.7*	39.2	33.2*
CCC(=O)Nc1ccc(C2C(=O)c3ccccc3C2=O)cc1	8.8	30.1	18.0	30.2	42.2*	12.6	21.9
Cc1ccc(NC(=O)C2C3CCCCC32)cc1[N+](=O)[O-] (centres undefined)	27.7	27.2	6.5	25.3	18.9	12.3	x
COc1cc(C=C(c2nc3ccccc3s2)c2nc3ccccc3s2)ccc1O	27.1	3.9	34.8	27.6	51.1*	18.0	39.0*
CCN(CC)c1ccc(S(=O)(=O)N2CCOCC2)cc1NC(=O)CN1CCc2ccccc2C1	10.0	16.6	30.6	10.7	49.9*	-4.6	9.9
O=S(=O)(Nc1cc(Cl)ccn1)c1ccc(Cl)cc1	-3.2	-11.5	2.9	36.4	42.0*	1.1	23.2
CCCCNC(=O)CC(C(=O)N1CCc2ccccc21)n1ccnc1 (centres undefined)	5.7	x	1.6	10.2	1.8	-2.5	x
C/C(=N\NC(=S)NCCc1ccccc1)c1cccc(Br)c1	30.6	-24.9	37.1	10.3	17.1	20.7	x
CCOC(=O)C1CCN(C2=NC(=O)/C(=C/c3ccc(OC)c(OC)c3)S2)CC1	1.3	-3.2	10.4	20.2	30.8	-0.4	x
Cc1ccc(CN(C)C(=O)COC(=O)CSc2ccc(C(N)=O)cc2[N+](=O)[O-])cc1	17.1	8.2	6.4	7.4	-15.3	2.0	x
COc1ccc(N(CC(=O)NCC2CCCO2)S(=O)(=O)c2ccccc2)cc1OC (centres undefined)	11.0	-3.3	0.4	11.4	-3.5	5.5	x
Cc1ccc(NC(=O)CNNC(=O)c2cccc([N+](=O)[O-])c2)cc1[N+](=O)[O-]	9.6	13.7	-0.5	6.7	3.3	x	x
O=C(O)Cc1sc(Nc2ccccc2)nc1-c1ccc(Cl)cc1	5.6	-1.5	13.5	24.7	40.4*	12.6	23.1
NC(=O)SCC(=O)Nc1cccc(Cl)c1	-11.3	-27.8	-17.2	8.3	-9.6	-8.4	x
Cc1nn(-c2ccccc2)c(Cl)c1/C=N/NC(=O)OC(C)(C)C	14.7	1.3	-8.4	38.6	44.4*	-4.3	21.4
CC1(C)CC(NC(=S)NC(=O)c2cc(Br)ccc2Cl)CC(C)(C)N1	6.9	x	-7.5	2.4	-4.3	x	x
Cc1nn(Cc2cccc(C(=O)NC34CC5CC(CC(C5)C3)C4)c2)c(C)c1Br	-0.4	9.0	20.0	26.1	43.4*	17.3	27.7
O=C(CSC(=S)N1CCCCC1)N1N=CCC1c1ccccc1 (centres undefined)	13.7	-34.8	-8.9	38.1	41.5*	3.8	32.3*
COc1cc(C(=O)OCC(=O)N(CC(C)C)C2CCS(=O)(=O)C2)cc(OC)c1C (centres undefined)	13.9	19.6	11.8	5.1	17.1	x	x
COc1cccc(C(C(=O)NC2CCCCC2)N(C(=O)CNC(=O)c2ccco2)c2cccnc2)c1 (centres undefined)	-0.6	17.1	11.9	3.8	3.2	-1.6	x
COc1cc(C)c(Br)cc1S(=O)(=O)NCc1ccncc1	2.6	-5.4	-8.9	0.4	4.2	-10.5	x
CC(=O)Nc1ccc(C(=O)OCCc2ccccc2)cc1	24.3	-3.2	16.1	45.5	41.8*	-4.6	32.7*
COc1ccc(N2CCN(C(=O)c3cn(C4CCCC4)c(=O)c4c3c3ccccc3n4C)CC2)cc1	12.5	8.1	31.5	-2.4	19.5	19.0	x
CC1CCN(Cc2nnc(-c3cccc(Br)c3)o2)CC1	2.8	34.9	3.6	20.1	22.3	-2.4	x
CC(C)C(=O)N1CCC2(CC1)Oc1ccc(Cl)cc1C(=O)C21CC(c2ccccc2)=NO1 (centres undefined)	11.2	x	-9.4	3.2	53.4*	17.0	29.9
SMILES	NLRP3 yeast inh	PfHsp90 yeast 2	TIM10 inh	tim23-1 inh	tim10-1 inh	SKKanGAS inh	tim10-1 confirm
CN(C)S(=O)(=O)c1ccc(C(=O)NNC(=O)C23CC4CC(CC(C4)C2)C3)cc1	14.6	3.7	4.5	-3.5	-8.8	x	x
CC(=O)c1ccc(OC(=O)Cc2cccc3ccccc23)cc1	-19.7	-1.0	31.2	43.4	46.1*	-1.5	36.2*
CCN(CC(=O)NCc1ccc(Cl)cc1)Cc1cc(=O)n2ccsc2n1	0.0	x	-16.3	15.5	-2.8	x	x
COc1ccccc1-c1nnc2sc(C3CCCCC3)nn12	46.6	22.1	2.2	32.5	42.7*	x	22.1
O=C(c1ccc2c(c1)OCO2)N1CCC2(CC1)Oc1ccc(F)cc1C(=O)C21CC(c2ccccc2)=NO1 (centres undefined)	-4.8	-6.1	-11.9	-1.6	41.8*	15.8	34.5*
O=C(COC(=O)c1ccc(-c2ccc([N+](=O)[O-])cc2)o1)NC(=O)NC1CCCCC1	4.5	-6.4	1.3	35.1	41.6*	23.3	18.6
CN(Cc1ccccc1)C(=O)c1ccco1	-11.9	x	-19.1	-4.1	4.8	-2.0	x
CN1C(=S)SC(C)(C)C1(C)NO (centres undefined)	-6.7	5.8	-0.5	5.5	71.2*	-7.5	-7.8
CCN1CCCC1CNC(=O)c1cc2c(C)nc3ccccc3c2o1 (centres undefined)	-0.2	12.0	3.4	23.6	6.2	0.7	x
CCn1c(=N)n(CC(=O)c2ccc(Cl)c(Cl)c2)c2ccccc21	27.4	-18.7	7.5	25.3	42.0*	1.3	10.0
CCOC(=O)C1=C(N)Oc2ccc3ccccc3c2C1c1ccc(O)c(OC)c1 (centres undefined)	5.3	-42.7	10.7	46.9	40.1*	10.8	22.6
Cc1nn(-c2cccc(Cl)c2)c2c1C(c1cccnc1)C(C#N)=C(N)O2 (centres undefined)	4.9	-14.3	21.5	15.2	41.1*	28.9	30.8*
CCN(CC(=O)Nc1ccc(OC)cc1)C(=O)Cc1cccs1	6.1	x	1.1	5.7	4.2	3.7	x
Cc1ccc2[nH]cc(S(=O)(=O)c3ccc(C)c(C)c3)c(=O)c2c1	-7.6	-6.7	4.5	4.6	-8.1	1.2	x
O=C(NNC(=O)C1C2C=CC(C2)C1C(=O)O)c1ccccc1O (centres undefined)	12.9	2.0	-1.1	-1.2	-3.1	-0.7	x
CCOC(=O)/C(=C/c1ccc(Cl)cc1)NC(=O)c1ccco1	-10.9	-4.1	-7.3	28.7	40.5*	0.9	17.6
COc1ccc(-c2cc3nc(-c4ccccc4)cc(N4CCC(O)CC4)n3n2)cc1	23.7	31.0	32.9	49.4	40.5*	39.9	23.6
COc1ccc(C2(C)C(C#N)C(=O)NC(=O)C2C#N)cc1 (centres undefined)	x	-7.4	x	x	x	x	x
CC(=O)N1N=C(c2cccs2)CC1c1ccc(Br)cc1 (centres undefined)	8.4	-26.3	13.1	37.0	31.4	6.8	x
COc1ccc(-c2cc(-c3ccc(Cl)cc3)n[nH]2)c(O)c1	24.1	0.7	29.0	45.3	40.6*	u	45.2*
Cc1ccsc1CN1CC(=O)N(c2c(C)cccc2C)C1=S	29.5	x	23.5	38.9	45.2*	-3.4	36.2*
